Out of some 3,200 compounds screened, about 300 (9.4%) showed activity. Many of the other results were omitted from the sample, so actives are more common in it than they were.
Tested on: A673/TR/shEF
Experiment: cell viability (LOESS-normalised, relative to median of negative controls) (log2 ratio); higher = more viable cells (less compound effect), active = hit call of the paper (over 3 MAD below the median)
Conditions: treatment time: 72 h
In short: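 A673/TR/shEF Ewing sarcoma cells (1,500 per well, 384-well plates) were grown with or without doxycycline to induce EWS-FLI1 shRNA knockdown, starting 24 h before compounds. Library compounds at two or more concentrations, with DMSO controls, were added for three days. Cell viability was read by CellTiter-Glo luminescence on an Envision reader, then LOESS-corrected per plate, divided by the median of negative controls and log2-transformed. Hits were wells at least three median absolute deviations from the median of all screened wells.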

[1] = 0.25 µM, library screen: screen1, EWS-FLI1 expression: high (no doxycycline)
[2] = 0.25 µM, library screen: screen1, EWS-FLI1 expression: low (doxycycline-induced shRNA knockdown)
[3] = 0.25 µM, library screen: screen2, EWS-FLI1 expression: high (no doxycycline)
[4] = 0.25 µM, library screen: screen2, EWS-FLI1 expression: low (doxycycline-induced shRNA knockdown)
[5] = 2.5 µM, library screen: screen1, EWS-FLI1 expression: high (no doxycycline)
[6] = 2.5 µM, library screen: screen1, EWS-FLI1 expression: low (doxycycline-induced shRNA knockdown)
[7] = 2.5 µM, library screen: screen2, EWS-FLI1 expression: high (no doxycycline)
[8] = 2.5 µM, library screen: screen2, EWS-FLI1 expression: low (doxycycline-induced shRNA knockdown)

Measured: cell viability (log2)

CN1C2CCC1CC(OC(c1ccccc1)c1ccccc1N)C2 (stereo unspecified)
inactive: [1] 0.0792 | [2] 0.0013 | [3] 0.13 | [4] 0.107 | [5] 0.094 | [6] -0.0817 | [7] 0.165 | [8] 0.125

C[C@@H]1C(=O)O[C@H]2[C@H]1CC[C@@]1(C)C=CC(=O)[C@@]3(C)O[C@@]213
inactive: [1] -0.0341 | [2] 0.0137 | [5] 0.0354 | [6] 0.0553

COP(N)(=O)SC (stereo unspecified)
inactive: [1] 0.148 | [2] 0.0387 | [5] 0.151 | [6] 0.112

COc1cc(C(O)CN)ccc1O (stereo unspecified)
inactive: [3] 0.137 | [4] 0.137 | [7] 0.0316 | [8] 0.00185

c1ccc(N=Nc2ccccc2)cc1
inactive: [1] 0.0795 | [2] 0.0179 | [5] 0.0868 | [6] 0.083

NC(=NCCCC(N)C(=O)O)N[N+](=O)[O-] (stereo unspecified)
inactive: [1] 0.0461 | [2] 0.0355 | [3] 0.174 | [4] -0.00505 | [5] 0.0987 | [6] 0.0962 | [7] 0.128 | [8] 0.0828

CN1C[C@@H](CO)C=C2c3cccc4[nH]cc(c34)C[C@@H]21
inactive: [1] 0.0549 | [2] 0.11 | [5] 0.076 | [6] 0.0565

NC(=O)CN1CC(O)CC1=O (stereo unspecified)
inactive: [3] 0.159 | [4] 0.0927 | [7] 0.0479 | [8] 0.0838

CC[C@@H]1/C=C/C=C/C[C@H](C)[C@@H](O)[C@](C)(O)C(=O)[C@H](C)[C@@H](O)[C@H](C)C(=O)[C@H](C)[C@@H](O)[C@H](C)/C=C/C(=O)O[C@H]2[C@@H](C)[C@@H](CC1)O[C@@]1(CC[C@@H](C)[C@@H](C[C@H](C)O)O1)[C@@H]2C
active: [3] -0.731 | [4] -0.205 | [7] -0.713 | [8] -0.154

NC(CCP(=O)(O)O)C(=O)O (stereo unspecified)
inactive: [3] 0.115 | [4] 0.0812 | [7] 0.106 | [8] 0.13

CC(C)(C#N)O[C@@H]1O[C@H](CO)[C@@H](O)[C@H](O)[C@H]1O
inactive: [1] 0.0597 | [2] 0.0616 | [5] 0.164 | [6] -0.0392

CC(C)NC(C)Cc1ccc(I)cc1 (stereo unspecified)
inactive: [3] 0.0787 | [4] 0.0338 | [7] 0.129 | [8] 0.0526

CCN1C[C@]2(COC)[C@H](O)C[C@H](OC)[C@]34C1[C@H]([C@H](OC)[C@H]23)[C@]1(OC(C)=O)[C@H]2[C@@H](OC(=O)c3ccccc3)[C@](O)(C[C@H]24)[C@@H](OC)[C@@H]1O
inactive: [1] 0.162 | [2] 0.0997 | [5] 0.181 | [6] 0.202

CCC(=O)C(CC(C)N1CCOCC1)(c1ccccc1)c1ccccc1 (stereo unspecified)
inactive: [1] 0.0298 | [2] 0.011 | [5] 0.0537 | [6] -0.074

CC[C@@H](C(=O)[C@@H](C)[C@@H](O)[C@H](C)[C@@H]1O[C@@H]([C@@H](CC)C(=O)O)CC[C@@H]1C)[C@H]1OC2(C=C[C@@H](O)[C@]3(CC[C@@](C)([C@H]4CC[C@](O)(CC)[C@H](C)O4)O3)O2)[C@H](C)C[C@@H]1C (stereo partly specified)
inactive: [2] 0.0935 | [6] -0.123
active: [1] -0.101 | [5] -0.582

O=C(O)CF
inactive: [1] -0.0204 | [2] -0.0324 | [5] 0.103 | [6] 0.0882

COc1cc(CC(C)N)c(OC)cc1I (stereo unspecified)
inactive: [3] 0.14 | [4] 0.0726 | [7] 0.151 | [8] 0.083

O=C[C@H](Cl)[C@@H](O)[C@H](O)[C@H](O)CO
inactive: [3] 0.14 | [4] 0.0253 | [7] 0.0931 | [8] 0.107

NCC#Cc1ccccc1
inactive: [3] 0.139 | [4] -0.0046 | [7] 0.0226 | [8] 0.0206

c1ccc2c(c1)[I+]c1ccccc1-2
active: [3] -1.37 | [4] -0.118 | [7] -1.4 | [8] -0.388

O=C1c2ccccc2C(=O)c2ccccc21
inactive: [1] 0.0481 | [2] 0.0868 | [5] 0.203 | [6] 0.0785

COc1cc2c3cc1Oc1cc(ccc1O)C[C@H]1c4c(cc(OC)c(O)c4Oc4ccc(cc4)C[C@@H]3N(C)CC2)CCN1C
inactive: [1] 0.0853 | [2] 0.0939 | [5] 0.083 | [6] 0.276
